Active and inactive are the calls of the source. Rule for the calls: active = hit-call score of the fitted dose curve at least 0.9, where 1 is the maximum; inactive = score below 0.9.
assay: CEETOX_H295R_CORTIC: CeeTox H295R High-throughput Steroidogenesis Assay for Corticosterone (CORTIC) (AID 2283437); conditions: actives raise or lower the signal;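 note: corticosterone secreted into medium quantified by mass spectrometry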
Experimental: CEETOX_H295R is a cell-based, multiplexed-readout assay that uses H295R, a human adrenal gland cell line, with measurements taken at 48 hours after chemical dosing in a 96-well plate.CEETOX_H295R_CORTIC is one of 23 assay component(s) measured or calculated from the CEETOX_H295R assay. It is designed to make measurements of hormone induction, a form of inducible reporter, as detected with absorbance signals by HPLC-MS-MS technology.Data from the assay component CEETOX_H295R_CORTIC was analyzed into 1 assay endpoint. This assay endpoint, CEETOX_H295R_CORTIC, was analyzed with bidirectional fitting relative to DMSO as the negative control and baseline of activity. Using a type of inducible reporter, gain or loss-of-signal activity using HPLC-MS-MS was used to understand synthesis of Corticosterone in H295R cell line at 48hr of chemical exposure. To generalize the intended target to other relatable targets, this assay endpoint is annotated to the steroid hormone intended target family, where the subfamily is glucocorticoids.
Cell culture and media preparation procedures were conducted in accordance with OECD Test No. 456 guidelines, with minor modifications. H295R cells (ATCC CRL-2128) were expanded for 5 passages and frozen in batches in liquid nitrogen. Prior to the steroidogenesis assay, H295R cells were thawed and passed at least 4 times. The maximum passage was 10. Cells were maintained in a 1:1 mixture of DMEM/F12 supplemented with 5ml/L ITS+ Premix (BD Bioscience) and 12.5 ml/L Nu-Serum (BD Bioscience). After seeding cells into 96-well plates at 50-60% confluency, cells were allowed to adhere overnight. Prior to chemical testing, culture medium was replaced with 175 uL medium containing 10 uM forskolin to stimulate steroidogenesis for 48 hours. Following prestimulation, forskolin medium was replaced with medium containing test chemical solubilized in DMSO (ensuring a final concentration of 0.1% DMSO). Test chemicals were incubated for 48 hours, then the medium was removed and split into 2 vials containing approximately 75uL each, and stored at -80 C prior to hormone analysis. For steroid quantification, media samples were shipped to OpAns, LLC (Durham, NC) on dry ice, and samples were thawed to room temperature prior to liquid-liquid extraction. Steroid hormones were extracted from media samples using methyl tertbutyl ether (MTBE). An extra derivatization with dansyl chloride was included for estrogen (estrone and estradiol) detection only. Steroid hormones were separated by HPLC, eluted using a reverse phase C18 gradient with electrospray positive ionization, followed by quantification by tandem mass spectrometry (MS/MS). Data were acquired on a MassHunter Workstation Acquisition version B03.01 (Agilent Technologies, Inc.) and processed using MassHunter Quantitative Analysis for QQQ. Accuracy was determined for each hormone analyte from 3 standards to determine upper and lower limits of quantification (ULOQ and LLOQ, respectively) using a 7-point standard curve. Precision and accuracy of the extraction and quantification methods were calculated as the percent relative standard deviation (%RSD) of the spiked standards and percent spiked standard recovered, respectively. […] Test medium was removed following chemical exposure, and cell viability was evaluated in the same wells by MTT. MTT procedures were as follows: after removal of test medium, 500 uL of 0.5 mg/ml of 3-[4,5-dimethylthiazol-2-y]2,5-diphenyltetrazoliumbromide solution was added to the cells. Following a 4-hour incubation at 37 C and 5% CO2 to allow formazan-crystal formation, the MTT solution was removed and blue formazan salt crystals were solubilized using 500uL anhydrous isopropanol with shaking for 20 minutes. Absorbance was read at 570 and 650nm using a Packard Fusion microplate reader. Background correction of absorbance units was used to determine percent change relative to controls. […]

| SMILES | outcome | AC50 |
| --- | --- | --- |
| CCCSP(=O)(OCC)SCCC | inactive | – |
| CCOC(=O)COc1cc(-c2nn(C)c(OC(F)F)c2Cl)c(F)cc1Cl | inactive | – |
| CCCOCC(=Nc1ccc(Cl)cc1C(F)(F)F)n1ccnc1 | inactive | – |
| CCOP(=S)(OCC)Oc1cc(C)nc(C(C)C)n1 | – | 36.6 µM (active) |
| Nc1nc(N)nc(NC2CC2)n1 | inactive | – |
| O=C(O)c1cc(Oc2ccc(C(F)(F)F)cc2Cl)ccc1[N+](=O)[O-] | inactive | – |
| COP(=O)(NC(C)=O)SC (centres undefined) | inactive | – |
| COc1ccc(C(=CC(=O)N2CCOCC2)c2ccc(Cl)cc2)cc1OC | inactive | – |
| CCOP(=S)(OCC)Oc1ccc2c(C)c(Cl)c(=O)oc2c1 | inactive | – |
| FC(F)C(F)(F)OCC(Cn1cncn1)c1ccc(Cl)cc1Cl (centres undefined) | inactive | – |
| CCCCN(CC)c1c([N+](=O)[O-])cc(C(F)(F)F)cc1[N+](=O)[O-] | inactive | – |
| CCOP(=S)(OCC)Oc1ccc([N+](=O)[O-])cc1 | inactive | – |
| CSc1nnc(C(C)(C)C)c(=O)n1N | inactive | – |
| CCOP(=O)(NC(C)C)Oc1ccc(SC)c(C)c1 (centres undefined) | inactive | – |
| CNc1cnn(-c2cccc(C(F)(F)F)c2)c(=O)c1Cl | inactive | – |
| C#CC(C)(C)NC(=O)c1cc(Cl)cc(Cl)c1 | inactive | – |
| CCNc1nc(Cl)nc(NC(C)(C)C#N)n1 | inactive | – |
| CNC(=O)Oc1cccc2c1OC(C)(C)O2 | inactive | – |
| CNC(=O)ON=C(C)SC | inactive | – |
